Screening data (PubChem BioAssay)
FECH inh – blocks human mitochondrial ferrochelatase activity | P22830 | AID 1671448 | calls only at 10 µM (by protocol) | 20,000 tested, 3.3% active | purified FECH, Ni-mesoporphyrin absorbance 550 nm;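 active = enzyme reaction rate more than 3 SD below the solvent-only control wells on the same plate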;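 also: lower slope than DMSO wells means FECH inhibition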
Target sequence (P22830 whole entry, looked up): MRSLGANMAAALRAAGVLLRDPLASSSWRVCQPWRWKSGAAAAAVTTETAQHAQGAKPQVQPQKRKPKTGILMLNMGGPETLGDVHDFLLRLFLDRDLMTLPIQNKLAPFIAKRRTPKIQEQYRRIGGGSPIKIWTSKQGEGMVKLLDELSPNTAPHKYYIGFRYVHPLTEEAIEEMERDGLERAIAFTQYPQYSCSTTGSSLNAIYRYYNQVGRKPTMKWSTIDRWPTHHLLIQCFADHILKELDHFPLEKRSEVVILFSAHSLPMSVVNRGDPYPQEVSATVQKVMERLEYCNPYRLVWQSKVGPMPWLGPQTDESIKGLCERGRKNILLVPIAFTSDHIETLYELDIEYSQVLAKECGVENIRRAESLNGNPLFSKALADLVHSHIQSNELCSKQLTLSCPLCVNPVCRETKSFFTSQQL
Calls only; n = inactive; + = active, no number. The entries come from a sample that favours hits as a whole.

SMILES	FECH inh
Cc1ccc(N2C(=O)N(Cc3cc(F)cc(F)c3)c3ccccc3S2(=O)=O)c(C)c1	+
COC(=O)[C@]1(C)N[C@H](c2csc(-c3ccccc3)n2)[C@@H]2C(=O)N(C)C(=O)[C@@H]21	n
CCN(Cc1noc(C2CCC2)n1)C(=O)CSc1nnc(C)s1	n
Cc1ccc(-c2ccnc(N3CCc4nc(N)sc4C3)n2)c(C)n1	n
CCC(C(=O)N(Cc1nc2nc(C)cc(C)n2n1)c1cccc(C)c1)c1ccccc1 (stereo not given)	n
CCOC(=O)c1cc2ccsc2n1CC(=O)Nc1cccc(OC)c1	n
Cc1cccc(N(Cc2nc3nc(C)cc(C)n3n2)C(=O)c2cccc(Cl)c2)c1	+
Cc1ccc(CNC(=O)c2nc[nH]c2C(=O)NCc2ccccc2)o1	n
Cc1ccc(CN2CCCN(c3ccccc3)CC2)o1	n
Cc1ccc(CN2CCCN(CC(=O)Nc3ccc(C)cc3Cl)S2(=O)=O)cc1	n
Cc1ccc(Cc2nc3nc4c(c(=O)n3[nH]2)CCCC4)cc1	n
O=C(O)C1(Cc2cccc(Cl)c2)CCCN(c2ncccc2F)C1 (stereo not given)	n
CC(C)CNC(=O)c1nc[nH]c1C(=O)NCC(C)(C)C	n
COc1cccc(-c2[nH]ncc2C(=O)N2CCC3(CCNC(=O)CC3)CC2)c1	n
O=C(NCCc1c[nH]c2ccccc12)c1nc[nH]c1C(=O)NCc1ccccn1	n
COCC(=O)Nc1ccc(-c2c(C)cccc2C)cc1	n
O=C(CN1CCCN(Cc2ccccc2)S1(=O)=O)Nc1cccc(Cl)c1	n
CCCc1cc(=O)n2[nH]c(CNc3ccc(OCC)cc3)nc2n1	n
Cc1cccc(CN2CCCN(CC(=O)Nc3cccc(Br)c3)S2(=O)=O)c1	n
O=C(NCCN1N=C(c2ccccc2)CCC1=O)c1cccc2ccnn12	+
Cc1ccc(C)c(NC(=O)CN2CCN(Cc3ccccc3F)S2(=O)=O)c1	n
COc1ccc(Nc2cc(C)nc(N3CCN(S(=O)(=O)c4cccc(C)c4)CC3)n2)cc1	n
CCCC(C)CN1CCC(n2cc(CN(C)C)nn2)CC1 (stereo not given)	+
O=C(CCN1CCN(CCc2ccncc2)CC1)NC1CCCCCC1	n
CCC(c1cccnc1)N(C)Cc1cccc(C(=O)Nc2cnn(C)c2)c1 (stereo not given)	n
SMILES	FECH inh
COc1cc2c(cc1O)NC(=O)CC2c1nc(C)ccc1O (stereo not given)	n
CC(C)(C)CNC(=O)c1[nH]cnc1C(=O)NC1CCC(O)CC1 (stereo not given)	n
C=CCNC(=O)COc1nc(CC)nc2onc(-c3ccc(F)cc3)c12	n
COC(=O)c1cc(S(=O)(=O)N2CCCC2C(=O)Nc2cccc(C)c2C)cn1C (stereo not given)	n
CCCN(Cc1nccn1C)C(=O)c1cccc(CC2CCNCC2)c1	n
CCc1cc(Sc2ccccc2N)n2nc(C)nc2n1	n
Cc1ccn2c(=O)cc(COc3cccc(NC(=O)c4ccco4)c3)nc2c1	+
Cc1ccc(-c2nc(C)cc(OCC(=O)Nc3c(C)cccc3C)n2)cc1	n
C=CCNC(=O)c1ccccc1NC(=O)CN1c2ccc(C(C)C)cc2-c2ccccc2S1(=O)=O	n
Cc1cc(Sc2ccc(NC(=O)Nc3ccc(Br)c(C)c3)cc2)n2ncnc2n1	n
CCc1cccc(N2C(=O)N(Cc3cc(F)cc(F)c3)c3ccccc3S2(=O)=O)c1	+
CC(C)c1cc(=O)n2[nH]c(CNc3cccc(C(F)(F)F)c3)nc2n1	+
CCN1CCN(c2nc(Nc3ccc(SC(F)F)cc3)c3cnn(-c4ccccc4)c3n2)CC1	n
O=C(NCc1ccccc1)c1nc[nH]c1C(=O)NCc1cccnc1	n
COc1ccccc1CNC(=O)c1[nH]cnc1C(=O)NCc1ccc(C)o1	+
COc1ccc2cc(C3CN(c4nccs4)CCO3)ccc2c1 (stereo not given)	n
CC(C)(C)CNC(=O)c1[nH]cnc1C(=O)NCCc1c[nH]c2ccccc12	n
COc1cccc(-c2cc(N3CCN(C(=O)Nc4cccc(C)c4C)CC3)ncn2)c1	n
Cc1cccc(S(=O)(=O)N2CCN(c3nc(C)cc(N(C)C)n3)CC2)c1	n
CC(C)c1ccc2c(c1)-c1ccccc1S(=O)(=O)N2CC(=O)N1CC(=O)Nc2ccccc21	n
O=C(Nc1nc2n(n1)C(c1ccc(Cl)cc1)C=C(c1ccccc1)N2)c1ccc(F)cc1 (stereo not given)	n
COc1ccc(CNc2nc3nc(CNc4cccc(C(F)(F)F)c4)cc(=O)n3[nH]2)cc1	n
COCCN1C(=O)c2c(-n3cccc3)c3cc(OC)ccc3n2CC1(C)C(=O)NC1CCCCC1 (stereo not given)	n
Cc1ccc(-c2cc(C(=O)NCCc3ccc(S(N)(=O)=O)cc3)no2)cc1	n
CN1CCN2C[C@@H](NC(=O)C3=NN(C)C(=O)CC3)C[C@H]2C1	n
SMILES	FECH inh
O=C(CN1c2ccc(Br)cc2-c2ccccc2S1(=O)=O)NCc1ccccn1	+
CC(C)NCc1cc(=O)n2[nH]c(NCc3ccccc3)nc2n1	n
CCCNCc1cc(=O)n2[nH]c(NCc3ccc(Cl)cc3)nc2n1	n
CCc1ccc2c(c1)-c1ccccc1S(=O)(=O)N2CC(=O)Nc1cc(C)ccc1C	+
Fc1cccc(Nc2nc(N3CCCC3)nc3c2cnn3-c2ccccc2)c1	n
Cc1ccc(S(=O)(=O)Nc2nc3n(n2)C(c2ccccc2)C=C(c2ccc(Cl)cc2)N3)cc1 (stereo not given)	n
CCC(Nc1nc(-c2ccncc2)nc2c1CCNC2)c1ccc(OC)cc1 (stereo not given)	n
C=CCN(Cc1ccc(C)s1)C(=O)[C@@H](N)Cc1cscn1	n
Cc1cccc(-c2noc(CN(C)C(=O)c3cc(C(C)C)on3)n2)c1	n
Cc1cc(N(C)C)nc(N2CCN(S(=O)(=O)c3ccc(Oc4ccccc4)cc3)CC2)n1	n
CCNC(=O)CN1c2ccc(Br)cc2-c2ccccc2S1(=O)=O	+
CCc1ccccc1NS(=O)(=O)c1cc(C(=O)N2CCCC2)cs1	n
Cc1ccc(N(Cc2nc3nc(C)cc(C)n3n2)C(=O)c2ccco2)cc1	n
Cn1c(=O)c(C(=O)Nc2ccc(F)cc2)nc2ccccc21	n
COc1ccc(CNc2nc3nc(CNc4cc(Cl)ccc4OC)cc(=O)n3[nH]2)cc1	n
NS(=O)(=O)c1ccc(CCNC(=O)CCn2cnc3c([nH]c4ccc(F)cc43)c2=O)cc1	n
Cc1cccc(N(Cc2nc3nc(C)cc(C)n3n2)C(=O)C2CCCCC2)c1	n
O=C(CN1CCCN(Cc2cccc(Cl)c2)S1(=O)=O)Nc1ccccc1	n
Cc1ccc(CN2c3ccccc3-c3nc(SCC(=O)Nc4ccc(F)c(Cl)c4)ncc3S2(=O)=O)cc1	+
O=c1c2c(nc3nc(CNc4ccc(F)cc4)[nH]n13)CCC2	+
CC(C)c1ccc2c(c1)-c1ccccc1S(=O)(=O)N2CC(=O)NCc1cccnc1	+
CC(=O)Nc1nc2n(n1)C(c1ccccc1)C=C(c1ccc(Cl)cc1)N2 (stereo not given)	n
CCCC(=O)Nc1nc2n(n1)C(c1c(F)cccc1Cl)C=C(c1ccc(C)cc1)N2 (stereo not given)	n
Cc1ccc(C)c(NC(=O)NCCc2nc3cccnc3n2-c2ccccc2)c1	n
Cc1cc(N(C)Cc2cnn(C(C)C)c2)nc(-c2cccnc2)n1	n
COc1ccccc1C(=O)Nc1cccc(OCc2cc(=O)n3cc(Cl)ccc3n2)c1	+
Cc1cc(Nc2ccccc2)nc(Nc2ccc(NC(=O)c3ccc(C)c(C)c3)cc2)n1	n
